# Measured values: PubChem BioAssay
# Molecular target: Calmodulin-1 (Homo sapiens) (UniProt P0DP23)
# Assay: calcium-bound CALM1 binders on microarrays, profiling panel, artefact control for SMM control-protein annotation, biochemical, small-molecule microarray, Cy5-labelled CALM1, plus calcium (AID 1112);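 note: score merges spot fluorescence with signal to noise from triplicate slides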
# Settings: Cy5-CALM1 binding fluorescence, higher = more signal
row,Structure (SMILES),composite z-score
1,[N-]=[N+]=NCc1ccccc1[C@H]1OC(c2ccc(OCCCO)cc2)=N[C@@]1(CCS(=O)(=O)c1ccccc1)C(N)=O,0.257
2,COc1ccc([Si](C)(C)[C@@H]2[C@@H](CCO)O[C@]3(C(=O)N(Cc4cccc(N5C(=O)c6cccc7cccc5c67)c4)c4ccccc43)[C@H]2C)cc1,0.978
3,CC(C)CNC(=O)[C@@H]1c2ccccc2C(=O)N(Cc2cc(F)cc(C(F)(F)F)c2)[C@H]1c1ccc(CO)cc1,-0.025
4,C=CCN1C(=O)[C@]2(CC=C)N=C(c3ccc(OCCCO)cc3)O[C@@H]2c2ccccc21,0.541
5,COC(=O)C1(Cc2ccccc2)C=C2C(=C(C(C)C)C(=O)C2C)CN1 (stereo not drawn),1.54
6,C=C(C(=O)CC[C@H](OC(=O)c1cccnc1)c1ccc(CO)o1)C(C)C,-0.316
7,COc1ccc(C(O)C2C=CC3C(=O)N(c4ccccc4)C(=O)C3N2Nc2ccc(C#N)cc2)c2ccccc12 (stereo not drawn),1.07
8,NC(=O)NCC#Cc1ccc2c(c1)[C@]1(C(=O)N2)[C@H](C(=O)Nc2nc3ccccc3s2)[C@H]2C(=O)O[C@H](c3ccccc3)[C@H](c3ccccc3)N2[C@@H]1c1ccc(O)cc1,0.414
9,COc1ccc(C#Cc2ccc3c(c2)[C@]2(C(=O)N3)[C@H](C(=O)N3CCc4cc(OC)c(OC)cc4C3)[C@H]3C(=O)O[C@H](c4ccccc4)[C@H](c4ccccc4)N3[C@@H]2c2ccc(O)cc2)cc1,0.06

# System: not listed separately
# Assay: small-molecule microarray binders of probe aWnt5a, primary screen, biochemical, biotinylated probe, 635/667 nm fluorescence (AID 1113);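 note: score merges 667 nm fluorescence intensity with signal-to-noise per printed feature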
# Settings: higher = more signal
row,Structure (SMILES),composite z-score
1,C=CCC(OC(C)=O)[C@@H]1[C@@H](N(Cc2cc3ccccc3o2)C(=O)c2ccc(C)cc2)c2cc(OCCCO)ccc2N1C(=O)Cc1ccc2ccccc2c1 (stereo partly drawn),0.103
2,COC(=O)[C@H](Cc1ccccc1)N1CC(/C=C/C2CC2)=C[C@@H]1[C@@H](O)Cc1ccccc1,0.0079
3,C=C1C2CC3C(=C4C(CO[C@@H]4[C@H]4CCCN4S(=O)(=O)c4ccccc4[N+](=O)[O-])C4C(=O)N(C)C(=O)C34)CC2C(=O)N1C (stereo partly drawn),-0.152
4,[N-]=[N+]=Nc1ccccc1C[C@]1(C(=O)NCc2ccccc2)N=C(c2ccc(OCCCO)cc2)O[C@H]1c1ccccc1,0.0357
5,COc1ccccc1CN1C(=O)c2ccccc2[C@](Cc2ccccc2I)(C(=O)NC(C)C)[C@@H]1c1ccc(CO)cc1,-0.0455
6,O=C1NC(=O)C2C1C=CC(C(O)c1ccc3c(c1)OCO3)N2Nc1ccccn1 (stereo not drawn),-0.0524
7,[N-]=[N+]=NCc1ccccc1C[C@@]1(C(N)=O)N=C(c2ccc(OCCCO)cc2)O[C@@H]1c1ccccc1CN=[N+]=[N-],-0.0236
8,COCCCNC(=O)[C@]1(Cc2ccccc2CN=[N+]=[N-])N=C(c2ccc(OCCCO)cc2)O[C@@H]1c1ccccc1,0.0519
9,COCCOC(=O)N1C(=O)[C@@]2(c3cc(C#CC4(O)CCCCCC4)ccc31)[C@H](C(=O)N1CCCCCCC1)[C@H]1C(=O)O[C@H](c3ccccc3)[C@H](c3ccccc3)N1[C@@H]2c1ccc(OCCO)cc1,1.12
10,CN(C)CCCCNC(=O)[C@H]1C[C@H]2C(=O)N3CCC[C@H]3C(=O)N2[C@H]1c1ccc(O)cc1,-0.45
11,O=C1O[C@H](c2ccccc2)[C@H](c2ccccc2)N2[C@H]1[C@@H](C(=O)O)[C@]1(C(=O)Nc3ccccc31)[C@H]2c1ccc(O)cc1,-0.1
12,C=CC[C@@]1(C(=O)O)N=C(c2ccc(OCCCO)cc2)O[C@@H]1c1ccccc1,0.499
13,CN1C(=O)C2C(C1=O)C1C=C(c3ccc(CO)cc3)C2C(c2cccs2)N1Cc1cccc(OC(F)(F)F)c1 (stereo not drawn),0.0077
14,COc1cc(CO)cc(I)c1O[C@H]1C=C(C(=O)NCCO)C[C@@H](N(CC2CCCCC2)C(=O)c2ccc(C(F)(F)F)cc2)[C@@H]1O,-0.087
15,C=C(/C=C/CNS(=O)(=O)c1ccc(C)cc1)[C@H](O)[C@H]1CCCN1S(=O)(=O)c1ccccc1[N+](=O)[O-],-0.119
16,C=CCN1C(=O)[C@@]2(O[C@@H](CCO)[C@H]([Si](C)(C)c3ccc(OC)cc3)[C@H]2C)c2cc(N3C(=O)c4ccccc4Oc4ccccc43)ccc21,0.0181
17,COCCOC(=O)N1C(=O)[C@@]2(c3cc(C#CCNC(N)=O)ccc31)[C@H](C(=O)N1CCCCCCC1)[C@H]1C(=O)O[C@H](c3ccccc3)[C@H](c3ccccc3)N1[C@@H]2c1ccc(O)cc1,-0.164
18,Cc1ccc(S[C@]2(C(=O)NCc3ccccc3)CC(=O)N(C(C)C)[C@@H]2c2ccc(CO)cc2I)cc1,-0.243
19,CCOC(=O)C1=CC[C@@H](c2ccc([N+](=O)[O-])cc2)N(S(=O)(=O)c2ccc(C)cc2)[C@H]1c1ccccc1,0.0324
